PubChem BioAssay (NCATS)
Results filed as inconclusive are left out. Activity calls are given as the source filed them. Unless noted, the call rests on the fitted dose curve; in most records, active means well fitted curve in the direction sought with a large enough effect; inconclusive means small, poorly fitted or top-dose-only effect, or another doubt; inactive means no such curve, though single readings can be large; an effect the other way counts as inactive or inconclusive.

How the values were obtained:
[1] = biological target: Cytochrome P450 3A4 (Homo sapiens) (UniProt P08684); test: qHTS Assay for Inhibitors and Substrates of Cytochrome P450 3A4 (AID 884); further: on the % scale 0 is the no-effect control and ±100 the full control effect; nearly all actives have a fitted effect of over 50% in size
Method in brief: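 20 nM human CYP3A4 with 25 uM Luciferin-PPXE (at KM) in 200 mM KPO4, preincubated 10 min with compound; NADPH regeneration started a 60 min RT reaction. Luciferin detected by luminescence, normalized to 57 uM ketoconazole as full inhibition.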

[2] = Confirmation and Secondary Assay for Modulators of Hemoglobin Beta Chain Splicing at IVS2 654 locus (AID 910);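 further: per-well total GFP intensity by laser scanning cytometry after 2-day treatment; % of control where 0% means no effect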
Method in brief: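 HeLa cells stably carrying EGFP interrupted by mutant beta-globin IVS2-654 intron (CMV-driven) were treated with compound for 2 days at 37C; corrected splicing was scored as total peak GFP intensity per well (488 nm excitation, 500-520 nm emission).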

[3] = Confirmation and Secondary Assay for Modulators of Hemoglobin Beta Chain Splicing at IVS2 705 locus (AID 930);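 further: HeLa cells stably expressing the EGFP-705 splicing reporter; % of control where 0% means no effect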
Method in brief: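 HeLa cells stably carrying EGFP interrupted by mutant beta-globin IVS2-705 intron (CMV-driven) were seeded at 500 cells/well, treated next day with compound for 2 days at 37C; corrected splicing restores EGFP, read as total peak GFP intensity per well.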

[4] = qHTS Assay for Lipid Storage Modulators (AID 1519; calls by dose curve; on activity change, negative = inhibition: on the % scale 0 is the no-effect control and ±100 the full control effect); conditions: Drosophila S3 cells, BODIPY lipid droplet/cell ratio, laser cytometry, cells loaded with oleic acid
Method in brief: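 Cells seeded at 5,000 per well were treated with compounds over a concentration series and loaded with oleic acid (400 uM, as added). Lipid droplet fluorescence (488 nm excitation, 500-530 nm channel) was read by laser-scanning cytometry and normalized to 20 uM Triacsin C.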

[5] = biological target: Ubiquitin carboxyl-terminal hydrolase 1 (Homo sapiens) (UniProt O94782); test: Inhibitors of USP1/UAF1: Pilot qHTS (AID 504865);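 further: rhodamine fluorescence freed from ubiquitin-rhodamine substrate followed over time; top concentration of the series differs between compounds; on the % scale 0 is the no-effect control and ±100 the full control effect; nearly all actives have a fitted effect of over 35% in size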
Method in brief: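 Kinetic fluorescence assay: 1nM USP1/UAF1, 15 min compound preincubation, then 150nM Ub-Rho; 480/540 nm.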

[6] = biological target: Luciferin 4-monooxygenase (Photinus pyralis) (UniProt P08659); test: Biochemical firefly luciferase enzyme assay for NPC (AID 624030);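 further: purified P. pyralis luciferase at 10 nM with luciferin and ATP substrate; 0% = DMSO and -100% = full luciferase inhibition by PTC124 control; nearly all actives have a fitted effect of over 70% in size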
Method in brief: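 Counter-screen for direct inhibition of the luciferase enzyme by approved-drug library compounds, run at 10 nM enzyme in 50 mM Tris acetate (final). Luminescence was read within 5 min of enzyme-buffer addition and normalized to PTC124 versus DMSO (0%).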

[7] = S16 Schwann cell PMP22 intronic element beta-lactamase assay (AID 624044; calls by dose curve; further: nearly all actives have a fitted effect of over 15% in size; further: potency means the concentration at half of the fitted maximal effect)
Method in brief: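 Rat S16 Schwann cells with beta-Lac driven by a PMP22 intronic element, compound-treated 24 h at 37 °C. LiveBLAzer FRET B/G read: 460 nm normalized to potassium clavulanate vs DMSO; 535 nm FRET as viability; concentration-effect curves classified.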

[8] = qHTS profiling for inhibitors of Plasmodium falciparum proliferation (AID 504749); further: potency means the concentration at half of the fitted maximal effect;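 on activity, negative = inhibition: 0% = DMSO vehicle and full inhibition = artemisinin control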; on all read-outs here: nearly all actives have a fitted effect of over 60% in size; conditions: P. falciparum in erythrocytes, SYBR Green DNA, 72 h; for activity, negative = inhibition: at 28.7 µM (top of the series)
Method in brief: (§1)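 P. falciparum-infected erythrocytes (0.3% parasitemia, 2.5% hematocrit final) were exposed to compounds for 72 h at 37 C in 5% CO2, then lysed with SYBR Green buffer overnight at room temperature; parasite DNA fluorescence was normalized to artemisinin and DMSO controls.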

[9] = system: CP191; test: as above; conditions: P. falciparum in erythrocytes, SYBR Green DNA, 72 h; series mostly up to 12.8 µM
Method in brief: as §1

[10] = system: CP201; test: as above; conditions: P. falciparum in erythrocytes, SYBR Green DNA, 72 h; series mostly up to 12.8 µM
Method in brief: as §1

[11] = system: CP238; test: as above; conditions: P. falciparum in erythrocytes, SYBR Green DNA, 72 h; series mostly up to 12.8 µM
Method in brief: as §1

[12] = system: CP262; test: as above; conditions: P. falciparum in erythrocytes, SYBR Green DNA, 72 h; series mostly up to 12.8 µM
Method in brief: as §1

[13] = system: CP268; test: as above; conditions: P. falciparum in erythrocytes, SYBR Green DNA, 72 h; series mostly up to 12.8 µM
Method in brief: as §1

[14] = system: CP315; test: as above; conditions: P. falciparum in erythrocytes, SYBR Green DNA, 72 h; series mostly up to 12.8 µM
Method in brief: as §1

[15] = system: DFO2036; test: as above; conditions: P. falciparum in erythrocytes, SYBR Green DNA, 72 h; series mostly up to 12.8 µM
Method in brief: as §1

[16] = system: ECU; test: as above; conditions: P. falciparum in erythrocytes, SYBR Green DNA, 72 h; series mostly up to 12.8 µM
Method in brief: as §1

[17] = system: FAB9; test: as above; conditions: P. falciparum in erythrocytes, SYBR Green DNA, 72 h; series mostly up to 12.8 µM
Method in brief: as §1

[18] = system: PC15; test: as above; conditions: P. falciparum in erythrocytes, SYBR Green DNA, 72 h; series mostly up to 12.8 µM
Method in brief: as §1

[19] = system: PC49; test: as above; conditions: P. falciparum in erythrocytes, SYBR Green DNA, 72 h; series mostly up to 12.8 µM
Method in brief: as §1

[20] = system: C2A; test: as above; conditions: P. falciparum in erythrocytes, SYBR Green DNA, 72 h; series mostly up to 12.8 µM
Method in brief: as §1

[21] = measured here: cell count channel max response
[22] = measured here: lipid channel max response

Chain of Ubiquitin carboxyl-terminal hydrolase 1 (Homo sapiens) (O94782 whole entry, looked up): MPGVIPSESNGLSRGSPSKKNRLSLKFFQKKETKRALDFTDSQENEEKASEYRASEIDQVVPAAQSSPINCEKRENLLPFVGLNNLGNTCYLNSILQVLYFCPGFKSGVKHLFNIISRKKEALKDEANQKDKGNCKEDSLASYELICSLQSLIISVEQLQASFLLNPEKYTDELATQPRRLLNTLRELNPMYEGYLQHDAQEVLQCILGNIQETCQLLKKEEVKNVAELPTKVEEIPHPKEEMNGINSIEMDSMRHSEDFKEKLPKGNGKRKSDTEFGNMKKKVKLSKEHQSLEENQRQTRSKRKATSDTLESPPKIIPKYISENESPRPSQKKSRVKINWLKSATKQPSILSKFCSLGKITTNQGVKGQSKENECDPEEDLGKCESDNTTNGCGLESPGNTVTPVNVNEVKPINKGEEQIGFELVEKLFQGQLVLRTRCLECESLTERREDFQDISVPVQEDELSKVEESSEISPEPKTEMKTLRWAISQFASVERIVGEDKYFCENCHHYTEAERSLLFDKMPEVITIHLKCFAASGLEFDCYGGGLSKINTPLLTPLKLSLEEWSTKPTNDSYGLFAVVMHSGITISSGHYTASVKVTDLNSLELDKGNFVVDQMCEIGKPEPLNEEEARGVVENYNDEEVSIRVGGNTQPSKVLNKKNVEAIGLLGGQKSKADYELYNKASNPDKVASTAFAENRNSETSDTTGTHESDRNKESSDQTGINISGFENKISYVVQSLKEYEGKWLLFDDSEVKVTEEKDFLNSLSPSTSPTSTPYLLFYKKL
Chain of Cytochrome P450 3A4 (Homo sapiens) (P08684 whole entry, looked up): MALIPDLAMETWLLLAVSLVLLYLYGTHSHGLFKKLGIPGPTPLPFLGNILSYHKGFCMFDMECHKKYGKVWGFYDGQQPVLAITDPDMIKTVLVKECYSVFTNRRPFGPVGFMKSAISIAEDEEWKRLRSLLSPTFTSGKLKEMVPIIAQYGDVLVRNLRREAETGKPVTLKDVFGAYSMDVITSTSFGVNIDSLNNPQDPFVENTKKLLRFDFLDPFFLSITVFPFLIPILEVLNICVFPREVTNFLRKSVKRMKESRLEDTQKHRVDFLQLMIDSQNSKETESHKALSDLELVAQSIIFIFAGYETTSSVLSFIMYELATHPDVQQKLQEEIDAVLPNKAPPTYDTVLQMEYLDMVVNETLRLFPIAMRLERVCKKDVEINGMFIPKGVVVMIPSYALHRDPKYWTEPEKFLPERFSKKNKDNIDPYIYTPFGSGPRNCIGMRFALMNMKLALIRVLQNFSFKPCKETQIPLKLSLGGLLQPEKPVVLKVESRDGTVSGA
Chain of Luciferin 4-monooxygenase (Photinus pyralis) (P08659 whole entry, looked up): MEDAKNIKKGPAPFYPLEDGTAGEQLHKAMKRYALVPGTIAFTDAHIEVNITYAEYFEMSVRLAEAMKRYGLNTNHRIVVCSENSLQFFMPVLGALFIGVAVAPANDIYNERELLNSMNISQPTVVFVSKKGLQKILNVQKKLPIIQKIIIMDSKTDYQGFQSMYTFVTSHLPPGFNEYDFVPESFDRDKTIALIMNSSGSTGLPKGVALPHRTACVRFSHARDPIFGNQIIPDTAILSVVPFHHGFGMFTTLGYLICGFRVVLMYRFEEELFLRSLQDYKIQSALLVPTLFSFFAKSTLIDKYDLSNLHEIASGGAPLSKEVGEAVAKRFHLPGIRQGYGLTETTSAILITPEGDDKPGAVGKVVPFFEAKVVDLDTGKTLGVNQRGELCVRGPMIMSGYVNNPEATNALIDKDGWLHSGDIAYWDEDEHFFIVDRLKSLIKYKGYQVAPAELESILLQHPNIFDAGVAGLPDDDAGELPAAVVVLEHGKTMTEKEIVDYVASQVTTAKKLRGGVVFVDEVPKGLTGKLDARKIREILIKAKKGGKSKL

C[C@@]12CCC(=O)C=C1C=CC1C2CC[C@]2(C)C1CC[C@@]21CCC(=O)O1 (some centres undefined)
12.9%: max response [4, 22]
inactive: Potency [1] | Potency [2] | Potency [3] | activity change, negative = inhibition ([4]; at 57.5 µM (top of the series)) 7.74% | Potency [5] | Potency [6] | Potency [7] | activity, negative = inhibition ([8]; parasite line B) -24.2% | Potency [9] | Potency [10] | Potency [11] | Potency [12] | Potency [13] | Potency [14] | Potency [15] | Potency [16] | Potency [17] | Potency [18] | Potency [19]
3.63%: max response [4, 21]

N[C@@H]1C(O)OC(CO)C(O)C1O (some centres undefined)
7.77%: max response [4, 21]
inactive: Potency [1] | Potency [2] | Potency [3] | activity change, negative = inhibition ([4]; at 57.5 µM (top of the series)) 5.31% | Potency [5] | Potency [6] | Potency [7] | activity, negative = inhibition ([8]; parasite line A) 3.86% | Potency [20] | Potency [9] | Potency [10] | Potency [11] | Potency [13] | Potency [14] | Potency [15] | Potency [16] | Potency [17] | Potency [18] | Potency [19]
20.8%: max response [4, 22]

Nc1nc2ncc(CNc3ccc(C(=O)NC(CCC(=O)O)C(=O)O)cc3)nc2c(=O)[nH]1 (centres undefined)
inactive: Potency [1] | Potency [2] | Potency [3] | activity change, negative = inhibition ([4]; at 57.5 µM (top of the series)) 5.18% | Potency [5] | Potency [6] | Potency [7] | activity, negative = inhibition ([8]; parasite line A) 10.3% | activity, negative = inhibition ([8]; parasite line B) 16.6% | Potency [20] | Potency [9] | Potency [10] | Potency [11] | Potency [12] | Potency [13] | Potency [14] | Potency [15] | Potency [16] | Potency [17] | Potency [18] | Potency [19]
16.9%: max response [4, 21]
24.2%: max response [4, 22]

CCC1OC(=O)CC(O)C(C)[C@@H](O[C@@H]2OC(C)[C@H](O[C@@H]3C[C@@](C)(O)C(O)C(C)O3)C(N(C)C)C2O)[C@H](CC=O)CC(C)C(=O)/C=C/C(C)=C/[C@@H]1COC1OC(C)C(O)C(OC)[C@@H]1OC (some centres undefined)
inactive: Potency [1] | Potency [2] | Potency [3] | activity change, negative = inhibition ([4]; at 57.5 µM (top of the series)) 0.0526% | Potency [5] | Potency [6] | Potency [7] | Potency [16] | Potency [17] | Potency [18] | Potency [19]
-1.62%: max response [4, 21]
4.9%: max response [4, 22]

O=c1ccn([C@H]2C[C@H](O)[C@@H](CO)O2)c(=O)[nH]1
9.77%: max response [4, 21]
inactive: Potency [1] | activity change, negative = inhibition ([4]; at 57.5 µM (top of the series)) 5.4% | Potency [5]
16.3%: max response [4, 22]

C[C@H](CCC(=O)O)[C@H]1CC[C@H]2[C@H]3C(C[C@H](O)[C@]12C)[C@@]1(C)CC[C@@H](O)C[C@H]1C[C@H]3O (some centres undefined)
inactive: activity change, negative = inhibition ([4]; at 57.5 µM (top of the series)) 9.53% | Potency [5]
25.2%: max response [4, 22]
17.9%: max response [4, 21]

C[C@@H](CN1c2ccccc2Sc2ccccc21)N(C)C
inactive: activity change, negative = inhibition ([4]; at 25.7 µM (top of the series)) -3.2% | Potency [5]
-13.4%: max response [4, 22]
-10.2%: max response [4, 21]

CO[C@]12C(COC(N)=O)C3=C(C(=O)C(C)=C(N)C3=O)N1CC1NC12 (some centres undefined)
inactive: Potency [2] | Potency [3] | activity change, negative = inhibition ([4]; at 57.5 µM (top of the series)) 3.3% | Potency [6] | Potency [12]
5.7%: max response [4, 21]
11.5%: max response [4, 22]
active: Potency [7] 8910 nM | Potency ([8]; parasite line A) 1260 nM | Potency ([8]; parasite line B) 1260 nM | Potency [20] 1260 nM | Potency [9] 891 nM | Potency [11] 631 nM | Potency [15] 316 nM | Potency [16] 1410 nM | Potency [17] 5010 nM | Potency [18] 1410 nM | Potency [19] 3550 nM

N[C@H](CO)Cc1cnc[nH]1
15.8%: max response [4, 22]
11.7%: max response [4, 21]
inactive: Potency [1] | activity change, negative = inhibition ([4]; at 57.5 µM (top of the series)) 3.9% | Potency [5]

C[C@@]12C=CC(=O)C=C1CCC1C3CC(O)[C@@](O)(C(=O)CO)[C@]3(C)CC(O)[C@]12F (some centres undefined)
11.4%: max response [4, 21]
inactive: Potency [2] | Potency [3] | activity change, negative = inhibition ([4]; at 57.5 µM (top of the series)) 10.8% | Potency [5] | Potency [6] | activity, negative = inhibition ([8]; parasite line A) 5.41% | Potency [20] | Potency [9] | Potency [10] | Potency [11] | Potency [12] | Potency [13] | Potency [14] | Potency [15] | Potency [16] | Potency [17] | Potency [18] | Potency [19]
25.4%: max response [4, 22]
